Sampled rows, rich in hits. Any-hit rate of the full collection: about 11%.
hNpr1 antagonist – blocks ANP-stimulated signaling of human Npr1 receptor. HEK293 hNpr1 GloSensor cGMP, ANP-stimulated luminescence. 76,000 tested, 1.6% active. AID 1347048. Potency, µM (doses to about 46.3 µM), most hits filed as inhibitors; calls by dose curve; also: nearly all actives have a fitted effect of over 60% in size
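HEK293 cells stably expressing human Npr1 and cGMP GloSensor pGS-40F, loaded 2 h with 2% GloSensor reagent, given compound 30 min at room temperature. Luminescence read before and 20 min after 0.1 nM hNppA.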
3T3 cytotox – kills NIH 3T3 cells. NIH 3T3 viability, CellTiter-Glo ATP luminescence, 48-72 h. Potency, µM (top dose mostly 96.7 µM), hits mostly inhibitors. 94,000 tested, 4.3% active. AID 1345082; also: nearly all actives have a fitted effect of over 55% in size
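Luminescent ATP readout (CellTiter-Glo, 10 min RT) after 48 or 72 hr compound exposure of NIH 3T3 cells seeded at 400 cells/well in 1536-well format; quantitative HTS.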
HEK293 tox – cytotoxic compounds in HEK 293 cells; 94,000 tested, 6.6% active; Potency, µM (series often up to 115 µM), usual class: inhibitors; AID 1345083; HEK 293 viability, ATP luminescence (CellTiter-Glo), 48-72 h; also: nearly all actives have a fitted effect of over 60% in size
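HEK 293 seeded at 250 cells/well receive compound via pintool. After 48 or 72 hr at 37 degree Celsius, 5% CO2 and 95% humidity, CellTiter-Glo is dispensed and luminescence read following 10 min at room temperature.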
Luciferase inh – inhibitors of firefly (Photinus pyralis) luciferase; 76,000 tested, 2.5% active; Potency, µM (titrated, usually from 115 µM), most hits filed as inhibitors; purified P. pyralis luciferase, luminescence, biochemical; P08659; also: nearly all actives have a fitted effect of over 65% in size
Target sequence (P08659 whole entry, looked up): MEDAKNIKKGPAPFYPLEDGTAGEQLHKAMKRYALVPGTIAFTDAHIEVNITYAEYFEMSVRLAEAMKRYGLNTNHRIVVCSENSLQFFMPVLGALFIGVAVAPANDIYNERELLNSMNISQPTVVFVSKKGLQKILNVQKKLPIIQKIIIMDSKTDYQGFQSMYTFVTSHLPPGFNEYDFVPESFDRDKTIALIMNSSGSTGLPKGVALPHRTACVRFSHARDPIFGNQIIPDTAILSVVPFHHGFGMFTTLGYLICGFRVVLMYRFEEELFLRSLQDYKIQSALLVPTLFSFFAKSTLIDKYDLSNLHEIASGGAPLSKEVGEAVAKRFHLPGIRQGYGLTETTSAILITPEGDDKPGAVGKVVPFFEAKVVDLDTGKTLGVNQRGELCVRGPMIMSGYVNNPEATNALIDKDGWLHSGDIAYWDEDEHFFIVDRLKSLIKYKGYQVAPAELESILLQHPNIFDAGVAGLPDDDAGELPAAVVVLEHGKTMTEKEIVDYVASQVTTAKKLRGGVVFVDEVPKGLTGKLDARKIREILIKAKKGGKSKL
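Inhibitors were tested against purified firefly luciferase in a biochemical, low-substrate format (both substrates at 10uM) and luminescence measured with a CCD imager.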
Numbers stand for hits; i = inactive; ? = inconclusive; nt = no result shown; ! = not active in a repeat. Unless noted, calls follow the shape of the dose curve; as a rule, active = well fitted curve in the direction sought with a large enough effect; inconclusive = small, poorly fitted or top-dose-only effect, or another doubt; inactive = no such curve, though single readings can be large; an effect the other way counts as inactive or inconclusive.

SMILES	hNpr1 antagonist	3T3 cytotox	HEK293 tox	Luciferase inh
CCn1nccc1C(=O)N1CCC2(CC1)CN(C1CCC1)CC2COC (centres undefined)	nt	i	i	nt
Cn1cc(-c2cn(C)c(=O)n3cc(CNc4ccccc4)nc23)cn1	i	?	i	?
CC(C)CNC(=O)c1cc2n(n1)CC(c1ccc3c(c1)OCO3)OC2 (centres undefined)	i	40µM	45µM	i
Cc1nn(-c2ccccc2)c2c1C(C(C)C)N(C1CCN(C(=O)c3ccc(Cl)cc3)CC1)C2=O (centres undefined)	nt	?	25.1µM	nt
CC(=O)N1CCC(N2C[C@@H]3C[C@H]2C(=O)N(Cc2ccc(OC(F)(F)F)cc2)c2ccccc2O3)CC1	i	?	?	i
O=C(NCCC1=CCCCC1)c1cc2n(n1)CC(c1ccc(Cl)cc1)OC2 (centres undefined)	?	?	45µM	i
Fc1ccc(CN2Cc3[nH]cnc3C[C@H]2c2nc(-c3ccc(F)c(Cl)c3)no2)cc1	i	89µM	?	?
CNC(=O)CCn1ncc2cc(OCc3ccccc3-c3ccsc3)ccc21	i	?	89.1µM	50.1µM
CCC(C)NC(=O)c1cc(-c2cccc(OC)c2)nc2c1cnn2C (centres undefined)	nt	?	100µM!	nt
Cc1cnc(C2CCOCC2)n1CC1CCN(C(=O)COc2ccccc2)CC1	nt	i	i	nt
COc1cccc(NC(=O)N2CCC(c3cc(-c4cccc(C)c4)n[nH]3)CC2)c1	i	39.8µM	?	i
Cc1ccsc1C(=O)N1CCCN(c2cc(-c3ccc(Cl)cc3)[nH]n2)CC1	?	?	32µM	i
O=C1c2c(nc(COc3cccc(Cl)c3)n2Cc2ccccc2)NCCN1CC1CC1	i	?	100µM	i
COc1ccc(Nc2ccnc(N3CCC(NC(=O)Cc4ccc(F)cc4)CC3)n2)cc1	nt	?	40µM	nt
CC(=O)Nc1cc(-c2ccccn2)nn1-c1ccccc1	nt	i	i	nt
COc1ccc(OC)c(NC(=O)c2cccc3c2CCN3C(=O)c2ccc(F)cc2)c1	i	i	?	i
COc1ccc(Nc2ccc3c(n2)CN(Cc2ccccc2C)C(=O)CO3)cc1	?	79µM	89µM	i
O=C(c1ccc(-c2ncc3cnc(C4=CCOCC4)cn23)cc1)N1CC[S+](=O)([O-])CC1	i	?	i	i
O=C(CN1CCCC1)N[C@H]1CC[C@H](Nc2nccc(-c3cccnc3)n2)C1	i	?	44.7µM	i
Cc1cccc(-c2nocc2CCC(=O)O)c1	i	i	i	?
COCCNc1ncc(-c2cccc(N[S+](C)(=O)[O-])c2)c2c1OCC2	i	?	?	63µM
CC(=O)NC1CCCN(c2ccnc3ccnn23)C1 (centres undefined)	nt	i	i	nt
O=C(COc1ccccc1)Nc1ccc2c(c1)CN(CCc1ccc(F)cc1)C(=O)CO2	16µM	?	?	?
O=C(N[C@H]1CCN2C(=O)c3cc(-c4ccccc4)ccc3NC(=O)[C@H]12)c1cccc(F)c1	i	?	89µM	?
O=C(NC1CCN(c2cc(-c3ccccc3)[nH]n2)CC1)c1ccc2ccccc2n1	i	28.2µM	50.1µM	i
SMILES	hNpr1 antagonist	3T3 cytotox	HEK293 tox	Luciferase inh
CCN1CCN(C(=O)c2cc(C(C)(C)C)nc3c2cnn3C)CC1	nt	?	i	nt
Cc1ccc(C)c(-c2cc3c(=O)n(CCNC(=O)c4ccc(F)cc4Cl)ccn3n2)c1	i	31.6µM	39.8µM	i
CN1c2cc(C(=O)Nc3ccc(Oc4ccccc4)cc3)ccc2C(=O)N2CCCCCC21 (centres undefined)	?	?	10µM	?
Cc1nn(-c2ccc(C(C)C)cc2)c(C)c1[C@@H]1C=C[C@@H](NCc2ccccc2)C1	i	11.2µM	25.1µM	63.1µM
COc1ccc(CN2Cc3[nH]cnc3C[C@H]2C(=O)NC2CCCCC2)c2ccccc12	i	63.1µM	?	i
CCCCCN(CCC(=O)NCCC(C)C)C(=O)c1cc(C)oc1C	i	?	28.2µM	i
Cc1cccc(-c2noc([C@@H]3Cc4nc[nH]c4CN3C(=O)NC(C)C)n2)c1	i	?	i	?
